Experimental findings from the supplement of paper PMC12645437, “Orthogonal IMiD-Degron Pairs Induce Selective Protein Degradation in Cells” (ACS Chemical Biology, 2025) are described below.

This experiment deals with T1, CRBN, Q96SW2.
T1 chain: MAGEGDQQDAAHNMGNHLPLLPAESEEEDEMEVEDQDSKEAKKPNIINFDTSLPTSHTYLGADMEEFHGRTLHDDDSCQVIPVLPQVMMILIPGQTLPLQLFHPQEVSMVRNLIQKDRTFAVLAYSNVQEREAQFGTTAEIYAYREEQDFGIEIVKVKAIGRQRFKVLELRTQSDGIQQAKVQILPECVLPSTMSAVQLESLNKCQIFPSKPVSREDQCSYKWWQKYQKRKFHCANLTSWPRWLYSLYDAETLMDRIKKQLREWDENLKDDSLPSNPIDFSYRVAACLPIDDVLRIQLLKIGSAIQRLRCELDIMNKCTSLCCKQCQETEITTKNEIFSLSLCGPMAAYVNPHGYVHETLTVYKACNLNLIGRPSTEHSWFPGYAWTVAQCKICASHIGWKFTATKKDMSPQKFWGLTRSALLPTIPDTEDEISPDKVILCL
Nature of the experiment: log2 fold change of degron read counts, EGFP-low vs EGFP+ sorted cells (limma voom), compound-induced degradation; higher = more compound-induced degradation of the degron-EGFP fusion; degrons are variants of IKZF1/3 zinc finger 2; compound dose not given here. Conditions: Jurkat, 18 h.

Where [1] appears, read: compound: compound 19 (5-tert-butyl-thalidomide).
[2] abbreviates: compound: compound 22 (5-morpholino-thalidomide).
[3] abbreviates: compound: compound 33 (diphenyl IMiD analogue).

In all, about 8,300 sequences were measured (“log2 fold change of degron read counts, EGFP-low vs EGFP+ sorted cells (limma voom), compound-induced degradation”: median about -1.1, highest 2% from about 3.2 on). Many of the other results were omitted from the sample, so the highest values are more common in it than they were.
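Note: pooled lentiviral library of zinc finger degron-EGFP fusions in mCherry-positive Jurkat cells, FACS-sorted after compound exposure, with degron abundance counted by next-generation sequencing.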

B1: 46F_47K_49E_50I_52G_53R_54A_55F_67L_, Q9UKT9 (peptide)
chain: FKCEICGRAFTQKGNLLRHIKL
For B1, the “log2 fold change of degron read counts” value runs as follows: under setting [1], -2.33; under setting [2], -3.03; under setting [3], -3.25; (compound: thalidomide) -2.08.

B2: 46F_47T_49D_50V_52G_53A_54D_55F_67L_, Q9UKT9 (peptide)
chain: FTCDVCGADFTQKGNLLRHIKL
Regarding B2, the “log2 fold change of degron read counts” value was -2.29 under setting [1], -1.84 under setting [2], -2.04 under setting [3] and -2.29 (compound: thalidomide).

B3: 46F_47M_49E_50V_52G_53A_54F_55F_67L_, Q9UKT9 (peptide)
chain: FMCEVCGAFFTQKGNLLRHIKL
Turning to B3, the “log2 fold change of degron read counts” value was -2.24 under setting [1], -2.24 under setting [2], 0.504 under setting [3] and -1.37 (compound: thalidomide).

B4: 46F_47C_49N_50Q_52G_53R_54A_55F_67L_, Q9UKT9 (peptide)
chain: FCCNQCGRAFTQKGNLLRHIKL
As to B4, the “log2 fold change of degron read counts” value is -2.96 under setting [1], -3.3 under setting [2], -2.71 under setting [3] and -2.65 (compound: thalidomide).

B5: 46F_47G_49D_50V_52G_53A_54E_55F_67L_, Q9UKT9 (peptide)
chain: FGCDVCGAEFTQKGNLLRHIKL
With B5, the “log2 fold change of degron read counts” value under setting [1] was -1.81, the “log2 fold change of degron read counts” value under setting [2] is -1.82, the “log2 fold change of degron read counts” value under setting [3] was -1.14 and the “log2 fold change of degron read counts” value (compound: thalidomide) was -1.84.

B6: 46F_47C_49P_50I_52G_53R_54M_55F_67L_, Q9UKT9 (peptide)
chain: FCCPICGRMFTQKGNLLRHIKL
In the case of B6, the “log2 fold change of degron read counts” value runs as follows: under setting [1], -0.211; under setting [2], -0.371; under setting [3], 0.994; (compound: thalidomide) 0.267.

B7: 46F_47Q_49N_50Q_52G_53H_54E_55F_67L_, Q9UKT9 (peptide)
chain: FQCNQCGHEFTQKGNLLRHIKL
As to B7, the “log2 fold change of degron read counts” value is, setting by setting: under setting [1], -3.09; under setting [2], -3.12; under setting [3], -3.48; (compound: thalidomide) -3.28.

B8: 46L_47C_49N_50Q_52G_53F_54W_55C_67L_, Q9UKT9 (peptide)
chain: LCCNQCGFWCTQKGNLLRHIKL
As to B8, the “log2 fold change of degron read counts” value was -0.952 under setting [1], -1.34 under setting [2], -1.18 under setting [3] and -1.07 (compound: thalidomide).

B9: 46F_47Q_49D_50V_52G_53A_54A_55F_67L_, Q9UKT9 (peptide)
chain: FQCDVCGAAFTQKGNLLRHIKL
For the sequence B9, the “log2 fold change of degron read counts” value worked out at 0.909 under setting [1], 1.9 under setting [2], 0.606 under setting [3] and 2.84 (compound: thalidomide).

B10: 46F_47M_49E_50Q_52G_53A_54T_55F_67L_, Q9UKT9 (peptide)
chain: FMCEQCGATFTQKGNLLRHIKL
In the case of B10, the “log2 fold change of degron read counts” value runs as follows: under setting [1], -2.84; under setting [2], -2.15; under setting [3], 0.0969; (compound: thalidomide) -1.3.

B11: 46F_47L_49P_50I_52G_53H_54C_55F_67L_, Q9UKT9 (peptide)
chain: FLCPICGHCFTQKGNLLRHIKL
In the case of B11, the “log2 fold change of degron read counts” value reads like this: under setting [1], -2.45; under setting [2], -2.17; under setting [3], -1.87; (compound: thalidomide) -1.49.

B12: 46F_47E_49P_50I_52G_53R_54G_55F_67L_, Q9UKT9 (peptide)
chain: FECPICGRGFTQKGNLLRHIKL
For the sequence B12, the “log2 fold change of degron read counts” value under setting [1] is -1.82, the “log2 fold change of degron read counts” value under setting [2] is -2.41, the “log2 fold change of degron read counts” value under setting [3] was -0.354 and the “log2 fold change of degron read counts” value (compound: thalidomide) was 0.562.

B13: 46F_47V_49E_50I_52G_53A_54A_55F_67L_, Q9UKT9 (peptide)
chain: FVCEICGAAFTQKGNLLRHIKL
As to B13, the “log2 fold change of degron read counts” value by setting is: under setting [1], 1.93; under setting [2], 2.89; under setting [3], 2.35; (compound: thalidomide) 3.15.

B14: 46F_47Q_49E_50I_52G_53A_54A_55F_67L_, Q9UKT9 (peptide)
chain: FQCEICGAAFTQKGNLLRHIKL
For the sequence B14, the “log2 fold change of degron read counts” value came out at 2.89 under setting [1], 2.79 under setting [2], 2.34 under setting [3] and 3.64 (compound: thalidomide).

B15: 46F_47I_49E_50I_52G_53A_54A_55F_67L_, Q9UKT9 (peptide)
chain: FICEICGAAFTQKGNLLRHIKL
In the case of B15, the “log2 fold change of degron read counts” value is 0.759 under setting [1], 2.95 under setting [2], 2.44 under setting [3] and 3.09 (compound: thalidomide).

B16: 46F_47Y_49E_50I_52G_53A_54A_55F_67L_, Q9UKT9 (peptide)
chain: FYCEICGAAFTQKGNLLRHIKL
As for B16, the “log2 fold change of degron read counts” value runs as follows: under setting [1], 3.59; under setting [2], 3.59; under setting [3], 2.92; (compound: thalidomide) 1.64.

B17: 46F_47E_49P_50I_52G_53H_54S_55F_67L_, Q9UKT9 (peptide)
chain: FECPICGHSFTQKGNLLRHIKL
Regarding B17, the “log2 fold change of degron read counts” value was -2.78 under setting [1], -2.96 under setting [2], -1.75 under setting [3] and -1.65 (compound: thalidomide).

B18: 46F_47Y_49E_50Q_52G_53A_54T_55F_67L_, Q9UKT9 (peptide)
chain: FYCEQCGATFTQKGNLLRHIKL
B18: the “log2 fold change of degron read counts” value by setting is: under setting [1], 0.368; under setting [2], 2.41; under setting [3], 0.941; (compound: thalidomide) -1.4.

B19: 46F_47S_49E_50I_52G_53A_54Y_55F_67L_, Q9UKT9 (peptide)
chain: FSCEICGAYFTQKGNLLRHIKL
In the case of B19, the “log2 fold change of degron read counts” value stood at 2.46 under setting [1], 1.44 under setting [2], 1.69 under setting [3] and 0.848 (compound: thalidomide).

B20: 46F_47Y_49P_50V_52G_53A_54C_55F_67L_, Q9UKT9 (peptide)
chain: FYCPVCGACFTQKGNLLRHIKL
For the sequence B20, the “log2 fold change of degron read counts” value runs as follows: under setting [1], 3.26; under setting [2], 3.4; under setting [3], 2.69; (compound: thalidomide) 1.29.

B21: 46F_47K_49P_50V_52G_53A_54C_55F_67L_, Q9UKT9 (peptide)
chain: FKCPVCGACFTQKGNLLRHIKL
For the sequence B21, the “log2 fold change of degron read counts” value is -0.716 under setting [1], -1.95 under setting [2], -2.51 under setting [3] and -0.832 (compound: thalidomide).

B22: 46F_47K_49P_50Q_52G_53A_54C_55F_67L_, Q9UKT9 (peptide)
chain: FKCPQCGACFTQKGNLLRHIKL
Regarding B22, the “log2 fold change of degron read counts” value reads like this: under setting [1], -2.36; under setting [2], -3; under setting [3], -3.29; (compound: thalidomide) -2.34.

B23: 46F_47Q_49P_50V_52G_53A_54C_55F_67L_, Q9UKT9 (peptide)
chain: FQCPVCGACFTQKGNLLRHIKL
Consider B23, for which the “log2 fold change of degron read counts” value runs as follows: under setting [1], 0.553; under setting [2], 2.77; under setting [3], 2.39; (compound: thalidomide) 3.46.

B24: 46F_47N_49P_50V_52G_53A_54C_55F_67L_, Q9UKT9 (peptide)
chain: FNCPVCGACFTQKGNLLRHIKL
In the case of B24, the “log2 fold change of degron read counts” value under setting [1] came out at 1.6, the “log2 fold change of degron read counts” value under setting [2] worked out at 0.504, the “log2 fold change of degron read counts” value under setting [3] was 1 and the “log2 fold change of degron read counts” value (compound: thalidomide) is -0.0222.

B25: 46F_47H_49P_50V_52G_53A_54C_55F_67L_, Q9UKT9 (peptide)
chain: FHCPVCGACFTQKGNLLRHIKL
As to B25, the “log2 fold change of degron read counts” value worked out at 2.42 under setting [1], 2.44 under setting [2], 2.11 under setting [3] and 0.528 (compound: thalidomide).

B26: 46F_47V_49P_50Q_52G_53A_54C_55F_67L_, Q9UKT9 (peptide)
chain: FVCPQCGACFTQKGNLLRHIKL
On to B26, for which the “log2 fold change of degron read counts” value is, setting by setting: under setting [1], -1.94; under setting [2], -0.402; under setting [3], 0.593; (compound: thalidomide) 0.301.

B27: 46F_47W_49P_50V_52G_53A_54C_55F_67L_, Q9UKT9 (peptide)
chain: FWCPVCGACFTQKGNLLRHIKL
In the case of B27, the “log2 fold change of degron read counts” value reads like this: under setting [1], 3.4; under setting [2], 3.44; under setting [3], 2.56; (compound: thalidomide) 1.36.

B28: 46F_47Q_49P_50Q_52G_53A_54C_55F_67L_, Q9UKT9 (peptide)
chain: FQCPQCGACFTQKGNLLRHIKL
B28: the “log2 fold change of degron read counts” value is, setting by setting: under setting [1], -1.4; under setting [2], 0.844; under setting [3], 0.805; (compound: thalidomide) 3.26.

B29: 46F_47L_49P_50V_52G_53A_54C_55F_67L_, Q9UKT9 (peptide)
chain: FLCPVCGACFTQKGNLLRHIKL
For B29, the “log2 fold change of degron read counts” value is 0.241 under setting [1], -0.146 under setting [2], 1.72 under setting [3] and 1.62 (compound: thalidomide).

B30: 46F_47Y_49N_50V_52G_53A_54C_55F_67L_, Q9UKT9 (peptide)
chain: FYCNVCGACFTQKGNLLRHIKL
B30: the “log2 fold change of degron read counts” value under setting [1] came out at 1.86, the “log2 fold change of degron read counts” value under setting [2] amounted to 2.44, the “log2 fold change of degron read counts” value under setting [3] stood at 1.12 and the “log2 fold change of degron read counts” value (compound: thalidomide) was -0.449.
